Source: PubChem BioAssay (several laboratories)
CYP2C19 inhib = human CYP2C19 inhibition | P33261 | CYP2C19 Supersomes, luciferin-H EGE luminescence, 30 min | inhibition, % at 5 µM | 96,000 compounds, 21% hits;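 active = CYP2C19 inhibition above a set limit at 5 µM in the primary screen, cut at about 50% in these data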;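 also: plate controls were negative control wells for no effect and 2.5 mM tranylcypromine positive control for full effect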
EphB4 ephrin blk = blocks human EphB4 binding to ephrin-B2; P54760; 97,000 compounds, 0.15% hits; EphB4 LBD / TNYL-RAW-Alexa532 peptide, fluorescence polarization; inhibition, % at 7 µM;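 active = inhibition above the screen-wide mean inhibition plus 3 SD, cut at about 15% in these data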;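 also: 0% = DMSO wells and 100% = excess unlabeled TNYL-RAW peptide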
CYP2C19 act = activators of human cytochrome P450 2C19. AID 1025. recombinant CYP2C19, luciferin-H EGE luminescence; stronger effect = higher value; 0 = fully inhibited enzyme, 1 = untreated enzyme. P33261. 96,000 tested, under 10 active. activation factor at 5 µM;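 active = activation factor of at least 2 at 5 µM in the primary screen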;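 also: 0 = wells with 2.5 mM tranylcypromine and 1 = vehicle-only wells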
CYP2C9 act = increases human cytochrome P450 2C9 activity. recombinant CYP2C9, luciferin-H conversion, luminescence; stronger effect = higher value; factor 1 = untreated enzyme, 0 = blocked. 96,000 compounds, 1.4% hits. activation factor at 5 µM;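 active = activation factor of 2 or more for CYP2C9 at a 5 µM dose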;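 also: 0 = sulfaphenazole-blocked wells and 1 = vehicle-only wells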
Target sequence (P11712 whole entry, looked up): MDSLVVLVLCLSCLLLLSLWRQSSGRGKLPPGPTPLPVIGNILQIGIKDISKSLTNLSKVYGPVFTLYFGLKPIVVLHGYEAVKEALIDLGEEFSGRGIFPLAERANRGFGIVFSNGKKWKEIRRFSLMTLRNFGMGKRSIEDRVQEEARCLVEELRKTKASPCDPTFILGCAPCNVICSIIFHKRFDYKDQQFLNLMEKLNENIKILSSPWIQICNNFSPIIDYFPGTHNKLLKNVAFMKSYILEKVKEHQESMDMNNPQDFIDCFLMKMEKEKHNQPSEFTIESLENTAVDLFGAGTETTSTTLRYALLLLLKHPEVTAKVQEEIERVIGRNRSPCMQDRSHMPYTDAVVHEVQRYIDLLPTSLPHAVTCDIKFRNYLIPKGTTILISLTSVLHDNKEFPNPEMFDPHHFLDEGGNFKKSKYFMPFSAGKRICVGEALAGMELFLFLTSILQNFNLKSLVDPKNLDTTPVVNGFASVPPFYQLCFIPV
CYP2C9 inhib = blocks human cytochrome P450 2C9. P11712. CYP2C9 Supersomes, luciferin-H conversion, luminescence. inhibition, % at 5 µM. 96,000 compounds, 20% hits. AID 777;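 active = blocking of liver enzyme CYP2C9 beyond about 50% at 5 µM, limit read from the data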
* marks the source's active call; other numbers are inactive results; nt = no result given. Sampled rows, rich in hits. Any-hit rate of the full collection: about 27%.

SMILES	CYP2C19 inhib	EphB4 ephrin blk	CYP2C19 act	CYP2C9 act	CYP2C9 inhib
Cc1ccc(NC(=O)CN2C(=O)S/C(=C\c3cc(C)n(C)c3C)C2=O)cc1	56.9*	-11.1	0.4	0.8	19.8
CC1(C)CC(=O)c2cn3ncnc3nc2C1	-6.4	5.1	1.1	1	1.1
C=CCn1c(SCC(=O)NCC(=O)OCC)nnc1-c1ccccn1	1.3	-4.6	1	1	1.9
CCOC(=O)/C=C1\SCC(=O)N1CC(=O)Nc1ccccc1OC(F)F	95.7*	-4.5	0	0.6	37.8
COCCNC(=O)CSc1nc(-c2ccccc2)c(-c2ccccc2)o1	81.6*	-4.6	0.2	0.3	70.7*
O=C(Oc1ccc(Cl)c2ccccc12)N1CCCCC1	14.9	-5.1	0.9	0.6	42.4
Cc1cc(C(=O)CN2C(=O)c3ccccc3C2=O)c(C)n1C1CC1	0.2	-6.4	1	1.3	-30.8
O=C(CSc1nc(N2CCCCC2)nc(N2CCCCC2)n1)N1CCc2ccccc21	12.9	-6.2	0.9	0.6	44.6
COc1cc(-c2nc(-c3ccc4c(c3)-c3ccccc3S4(=O)=O)c(-c3ccccc3)[nH]2)cc(OC)c1O	79.4*	4.7	0.2	0.2	78.5*
O=C(Cc1c(F)cccc1Cl)Nc1ccncc1	81.5*	0.9	0.2	0.3	70.6*
COc1ccc(C2(C)NC(=O)N(CC(=O)NCCC3=CCCCC3)C2=O)cc1OC (stereo not given)	1.0	-1.0	1	1	2.4
Cc1ccc(CC(=O)NC(C)CCc2ccccc2)cc1 (stereo not given)	37.4	0.8	0.6	0.3	71.4*
CCOc1ccccc1NC(=O)c1ccc2nccnc2c1	2.2	nt	1	2.1*	-114.5
COc1ccc(NCc2nc3ccccc3n2CCOc2ccccc2)cc1	24.9	-2.6	0.8	0.2	78.7*
O=C(O)CCc1ccc(S(=O)(=O)N2CCOCC2)cc1	3.6	3.1	1	1	4.0
Cn1cnnc1SC1CCCCC1NS(=O)(=O)c1ccc(Cl)cc1 (stereo not given)	nt	-6.8	nt	nt	nt
O=C(CCCN1C(=O)c2cccc3cccc(c23)C1=O)N1CCc2ccccc2C1	52.5*	-10.3	0.5	4*	-295.5
COc1ccc(NC(=O)CN(C)S(=O)(=O)c2ccc(Cl)cc2)cc1Cl	6.0	1.4	0.9	0.9	6.0
CCC(=O)c1ccc(OCCN2CCOCC2)cc1	-4.1	2.1	1	1.1	-10.3
Cn1c(=O)c2cc(S(=O)(=O)NCCC(=O)Nc3ccccc3F)ccc2n(C)c1=O	1.4	-2.8	1	1	2.6
CCOc1ccc(C2C(C#N)=C(N)SC(N)=C2C#N)cc1OCC	57.9*	nt	0.4	0.2	83.9*
COc1cc(-c2cccs2)cc(=O)c2c(C)oc(C)c12	12.8	-3.5	0.9	0.6	40.8
Nc1nc2ccccc2nc1N	-7.6	nt	1.1	1.2	-20.7
COC(=O)c1ccc(-c2nc3cc(Cl)c(N)cc3s2)cc1	59.5*	1.2	0.4	0.9	10.8
Cc1cccn2c(=O)c3cc(C(=O)NCCCN4CCCC4=O)n(C)c3nc12	51.2*	6.8	0.5	0.7	31.7
SMILES	CYP2C19 inhib	EphB4 ephrin blk	CYP2C19 act	CYP2C9 act	CYP2C9 inhib
O=C(NCc1cccnc1)c1ccc2c(=O)n(CCCN3CCCC3=O)c(=S)[nH]c2c1	17.5	2.0	0.8	0.7	26.5
CCCCN(CCNP(=O)(OCC)OCC)CP(=O)(OCC)OCC	-15.3	-0.8	1.2	0.9	6.8
COc1ccccc1-c1nnc(NC(=O)c2ccc(S(=O)(=O)N(C)Cc3ccccc3)cc2)o1	nt	-2.8	nt	nt	nt
O=c1[nH]c(SCc2ccccc2Cl)nc2c1CCC2	-7.5	-11.1	1.1	0.9	12.9
Cc1nc(Nc2nc3ccccc3o2)nc2c1CCC2	28.9	3.3	0.7	0.9	6.2
Cn1c(=O)n(Cc2ccc(Cl)cc2)c2ccccc21	76.3*	5.2	0.2	0.7	33.6
CNc1nc(C)cc(C)c1S(=O)(=O)c1ccc(Cl)cc1	66.4*	-7.1	0.3	1.4	-42.4
O=C(Nc1cccnc1)Nc1ccccc1Cl	-3.5	8.7	1	1.1	-9.7
CNc1nc(NCCOC23CC4CC(CC(C4)C2)C3)nc(OCC(F)(F)F)n1	45.8	3.5	0.5	0.8	21.3
O=C(NCc1ccccn1)Nc1ccc(Cl)c(Cl)c1	nt	4.6	nt	nt	nt
CCOc1ccc(-c2nnc(SCC(=O)N(CC)CC)n2N)cc1	3.7	-6.5	1	2.1*	-109.5
c1ccc(-c2ccccc2-c2nc(-c3ccncc3)no2)cc1	90.9*	-9.5	0.1	0.3	73.6*
COc1ccc2oc(=O)c(C(=O)N3c4ccccc4CC3C)cc2c1 (stereo not given)	19.5	-6.5	0.8	0.3	67.8*
Cc1ccc2cc3cc(C(=O)NCc4ccc5c(c4)OCO5)oc3nc2c1	14.6	-9.7	0.9	0.7	25.7
Cc1nn(C)c(C)c1NC(=O)Nc1cccc(C(F)(F)F)c1	4.4	-2.8	1	1	2.8
CC(C)(C)N1CC(c2nc3ccccc3n2Cc2ccc(Cl)cc2)CC1=O (stereo not given)	72.2*	0.5	0.3	0.1	93.0*
CC(C)NC(=O)c1ccccc1NC(=O)CCS(=O)(=O)Cc1ccccc1	4.4	-9.3	1	0.2	76.1*
COc1ccc(-c2oc(NC(=O)CSc3ncn[nH]3)c(C#N)c2-c2ccc(OC)cc2)cc1	36.9	2.6	0.6	0.3	70.2*
Cc1ccc(C)c(N2CCN(C(c3ccncc3)c3nnnn3Cc3ccccc3)CC2)c1 (stereo not given)	96.7*	0.2	0	0.1	93.0*
CCC(CC)C(=O)NCCc1cc2cc(C)c(C)cc2[nH]c1=O	28.1	nt	0.7	0.4	63.3*
Cc1nn(C)c(C)c1S(=O)(=O)N(CC(=O)N1CCc2ccccc2C1)c1ccc(C(C)C)cc1	96.5*	-2.8	0	0.2	80.8*
Cn1c(=O)c2ncn(CC(=O)Nc3ccc(N4CCOCC4)cc3)c2n(C)c1=O	-11.7	2.2	1.1	0.9	10.2
CC(C(=O)NC1CCCCCC1)N(c1ccccc1)S(C)(=O)=O (stereo not given)	5.4	-5.3	0.9	1	-4.7
CCOc1cc(C)c(C(C)C)cc1S(=O)(=O)N1CCN(C)CC1	-10.8	-5.7	1.1	1.5	-47.8
CC1(C)CC2CC(C)(CN2C(=O)COC(=O)Cn2[nH]c(=O)c3ccccc3c2=O)C1 (stereo not given)	31.6	-9.6	0.7	0.7	26.4
COc1ccc(OC)c(NC(=O)C2CCCN2C(=O)OCc2ccccc2)c1 (stereo not given)	96.8*	nt	0	0.4	61.6*
